Reference: the supplement of paper PMC3334620
In all, about 33,000 sequences were measured (“E-score (-0.5 to 0.5)”: median about -0.035, highest 2% from about 0.34 on). The sample holds the highest values, similar sequences and a random draw of the others, so the mix is not that of the screen.

These sequences were tested against T1, Mot3 (UniProt P54785) (assay: PBM E-score (8-mer binding enrichment) (E-score (-0.5 to 0.5)); higher = stronger / more preferred TF binding). Settings: protein concentration: 200 nM; construct: GST-full length.
T1 sequence: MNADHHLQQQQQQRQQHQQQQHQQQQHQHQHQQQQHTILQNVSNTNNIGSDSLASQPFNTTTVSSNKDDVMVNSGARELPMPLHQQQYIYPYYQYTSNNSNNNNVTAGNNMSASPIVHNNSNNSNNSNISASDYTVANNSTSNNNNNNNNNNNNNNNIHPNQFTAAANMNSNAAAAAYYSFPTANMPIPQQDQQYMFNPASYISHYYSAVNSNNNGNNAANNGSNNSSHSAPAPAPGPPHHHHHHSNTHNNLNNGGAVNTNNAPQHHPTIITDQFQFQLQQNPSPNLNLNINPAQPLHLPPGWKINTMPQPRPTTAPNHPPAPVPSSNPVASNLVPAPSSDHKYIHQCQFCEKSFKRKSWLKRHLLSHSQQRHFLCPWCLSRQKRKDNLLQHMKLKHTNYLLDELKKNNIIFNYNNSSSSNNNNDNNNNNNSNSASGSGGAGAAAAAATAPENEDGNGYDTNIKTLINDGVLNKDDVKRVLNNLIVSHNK
Method in brief: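 Masliner-normalised scans of fluorescent anti-GST signal were the basis for scoring. That signal came from GST-tagged yeast transcription factors applied at about 100-200 nM to double-stranded universal all-10-mer Agilent arrays on fresh or once-stripped slides. Each ungapped eight-base word, pooled with its reverse complement, received an E-score from the Universal PBM Analysis Suite.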

Sequence	PBM E-score
GAAAGGGA	0.0421
GGCCCAGA	-0.411
CCAAAGGC	0.145
CAACAACA	0.315
AAGTACCT	0.338
ACGTAATG	0.348
GCATGTAC	0.321
AGAAACTA	-0.0831
CTATGAAC	0.2
CCAAATAG	0.00768
ATATGTTA	0.284
TATTAACA	0.359
TTGTAAAA	0.321
AGGCAAGG	0.483
GGCACGAA	0.271
CTCTGTGC	0.00777
ATTTCCTA	0.371
CCGTGTCA	0.277
CGTGTAAG	0.38
GGTACCCA	0.00798
ATAAGGCG	0.0672
CAGCACTA	-0.113
TATTCACA	0.221
CGACTTCC	-0.0315
AGGTACGG	0.39

Sequence	PBM E-score
TCTGGTAA	-0.0343
ACACGTTC	0.303
ATAGGTGA	-0.0643
GAATCGGC	-0.269
AGTTTACG	0.188
AGGAGGCC	-0.263
ATTAGGCA	0.472
CATGTCGG	0.222
GTTACGCA	0.207
CTACTGGA	-0.174
CAGTGTAA	0.225
GTCATGTA	0.356
ATCAACTG	-0.0772
CTAGGTAA	0.182
TAAATACA	0.366
AAGCTATA	-0.00123
CAGGTAAA	0.383
CATAGGCC	0.135
TCTGGTCA	-0.0723
AATTACCA	0.174
CACACACA	0.249
AGCAGGGA	-0.167
CGGTACCG	-0.156
AATTACAC	0.402
CGAGAGAG	-0.145

Sequence	PBM E-score
AAGGAAAC	0.423
GATGCCAA	-0.148
CAGACAAC	0.00587
CGTTTAGA	0.0393
AGTTGGAC	0.0582
CCTACTTC	-0.0137
AATTTTAG	0.004
GCTTCCTA	0.106
AGGGCCCT	-0.368
ACAGGAAT	0.107
CCATCAGG	-0.179
CGGAAACC	-0.352
GAAATGTA	0.0874
ATGTAACG	0.268
AAGTTTTG	0.167
GTTTCCAA	-0.12
CACTCTAG	-0.145
ACCAGGCC	-0.0646
AGTACACC	0.052
CTATGTAC	0.378
ATGTTTAC	0.374
AACACACG	0.266
CTACACTA	0.135
ATCAACAG	0.0788
CCATGTAG	0.346

Sequence	PBM E-score
CGCGTGCC	0.433
TGGTACAA	0.0168
AGGTAACT	0.297
GTACACGA	0.327
AATAGGAA	0.415
GGTAGGTA	0.269
AGCAAGAA	-0.0228
AACACGCA	0.326
CCCCACGG	-0.224
GCCGTGCC	0.346
AGGCTCCG	0.223
ATAGCACG	-0.00445
ACGGTGCA	0.184
CCCTTAAA	-0.00813
CCAGTATA	-0.178
ACAAGGCA	0.449
CAGGCAGG	0.306
ACTGGCCC	-0.252
ATTACACG	0.435
TCATTAGA	0.0474
AATAGCCA	-0.0713
AGTAAAAA	0.16
CGGCAAGA	-0.115
ATGTAACA	0.373
GCTATGCA	-0.154

Sequence	PBM E-score
CGCAGGCC	0.123
TTCAGGAA	0.337
GACTGATA	-0.216
CAGGAGGG	-0.159
CGAGAACG	-0.206
TACACGAA	0.359
CAAGGCCA	0.0593
CAATGTAG	0.234
GCCTTGTA	0.354
CCTATTAC	0.344
ATGGAAGC	-0.191
CCGTGTCC	0.0332
GGGAAACA	-0.036
ACAGGCGA	0.0648
GGAGGTAC	0.0528
CGCGCGTC	0.0273
CGCTGAAA	0.0848
TTGCCCAA	0.111
CGTACCTA	0.395
AACATTGT	0.257
TCAACGGA	-0.113
AGCGTAAA	0.12
ACGTTGTG	0.137
CACGTAAA	0.339
GTCTGATA	0.0245

Sequence	PBM E-score
CGTGTTAA	0.418
ATTGGAGA	-0.179
CTGCCTCC	-0.215
GGTGCCCA	0.293
CCAAGGAA	0.254
AACAGCCT	0.0281
AGAGTGGA	-0.0533
AGCTGGAA	-0.29
GCATGTTA	0.385
AAACGTGC	0.118
CACACGAC	0.0741
GCGTTTCC	0.0476
GATAGGCC	0.0586
ATGTGTAG	0.303
CACCTACA	0.227
ACATGTGA	0.225
GATACACA	0.14
CCGAAGAC	-0.306
AGGAACTA	0.38
CGGATCAC	-0.00917
CAGGAACC	0.46
AGTGTAAC	0.128
AACATGCA	0.324
CAGAGATG	0.0978
CTAGGATC	-0.0652

Sequence	PBM E-score
ACTGGTGG	-0.246
ACTGTGCC	0.265
GGCGCATA	-0.113
TCTTTACA	0.389
ATTGTGTG	0.0589
ATTACATC	0.356
GGAAGTAC	-0.139
CTTAGGCA	0.444
ATGGCCAT	-0.171
CGTTTGTC	-0.0445
ATGCGGCA	-0.115
ACAACATC	0.195
ATTTCCAA	0.0549
GGGAAGCA	-0.178
GGGAACCC	-0.279
CCAGGGTA	-0.153
GCCTTGCA	-0.00236
AGTAAACA	0.251
CTTTACAA	0.326
CAAAGGAC	-0.189
AACTACCG	-0.0555
AGGCACTC	0.481
